Source: PubChem (The Scripps Research Institute Molecular Screening Center)
FBW7 activator – FBW7 E3 ligase activators, primary screen, biochemical, AlphaScreen, human; AlphaScreen FBW7–phospho-cyclin E peptide binding, activator screen; F-box/WD repeat-containing protein 7 (Homo sapiens), Q969H0; AID 1259310, 2017; hit rate 0.13% among 650,000; normalized activity (activation), % at 26.1 µM; in the data active = normalized activity above about 1.9%;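 also: purified mutant Fbw7 with reduced substrate affinity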
Target sequence (Q969H0 whole entry, looked up): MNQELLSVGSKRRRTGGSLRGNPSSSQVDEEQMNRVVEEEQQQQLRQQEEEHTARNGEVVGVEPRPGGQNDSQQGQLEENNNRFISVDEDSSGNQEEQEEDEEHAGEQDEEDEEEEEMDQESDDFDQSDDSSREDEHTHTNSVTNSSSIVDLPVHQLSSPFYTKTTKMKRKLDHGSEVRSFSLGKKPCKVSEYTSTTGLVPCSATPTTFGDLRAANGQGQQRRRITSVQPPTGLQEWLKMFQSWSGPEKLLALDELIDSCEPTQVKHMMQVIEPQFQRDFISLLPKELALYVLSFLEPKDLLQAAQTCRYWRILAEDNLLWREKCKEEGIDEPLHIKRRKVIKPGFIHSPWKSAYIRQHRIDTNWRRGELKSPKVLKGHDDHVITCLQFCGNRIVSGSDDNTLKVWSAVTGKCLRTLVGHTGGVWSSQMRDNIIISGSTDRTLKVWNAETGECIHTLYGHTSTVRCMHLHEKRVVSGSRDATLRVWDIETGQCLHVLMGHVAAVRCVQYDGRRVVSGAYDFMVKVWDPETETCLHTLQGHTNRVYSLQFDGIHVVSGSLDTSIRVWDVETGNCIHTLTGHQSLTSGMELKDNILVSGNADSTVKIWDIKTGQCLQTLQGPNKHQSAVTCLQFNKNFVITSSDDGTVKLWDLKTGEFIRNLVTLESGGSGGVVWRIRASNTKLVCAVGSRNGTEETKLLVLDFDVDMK
TEAD-YAP block – TEAD-YAP interaction inhibition, primary screen, TEAD-YAP interaction inhibitor project, luminescence, HEK-TIYL cells; hit rate 1.4% among 640,000; inhibition, % at 9.12 µM; TEAD-Gal4/YAP UAS-luciferase luminescence; in the data active = inhibition above about 32%;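 also: 0% = median of test compound wells and 100% = reference inhibitor wells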
GPR151 activ – activators of human GPR151, primary screen, cell-based, PathHunter beta-arrestin, luminescence; hit rate 1% among 650,000; G-protein coupled receptor 151 (Homo sapiens), Q8TDV0; activation, % at 11.2 µM; PathHunter beta-arrestin GPR151 cells; in the data active = activation above about 4.9%;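 also: 0% = median of compound wells and 100% = cells with positive control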
MITF primary – MITF inhibitors, primary screen, biochemical, AlphaScreen, human. Microphthalmia-associated transcription factor (Homo sapiens), O75030. AlphaScreen MITF homodimerization, bead proximity signal. inhibition, % at 2.6 µM. hit rate 0.91% among 650,000; in the data active = inhibition above about 50%;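 also: 0% = vehicle wells with protein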
MITF inh conf – MITF inhibitors, retest of hits, confirmation, biochemical, AlphaScreen, triplicate. AID 1259372, 2018. inhibition, % at 2.6 µM. hit rate 16% among 4,700. shares compounds with MITF primary. AlphaScreen MITF homodimerization, biotin/His-MITF beads;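 active = inhibition above a cutoff derived from the DMSO control wells, cut at about 28% in these data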;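 also: 0% = MITF dimer wells with DMSO only; inhibitors lower the bead chemiluminescence by keeping MITF from dimerizing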
AlphaScreen DR – AlphaScreen optical interference compounds, dose response, counter-screen, biochemical, HTS; shares compounds with MITF primary; AlphaScreen optical interference counterscreen, cell-free; IC50, µM; hit rate 6% among 480; AID 1259373, 2018; call rule not given here
AS interf ctr – AlphaScreen optical interference compounds, counter-screen for MITF inhibitor project, biochemical, triplicate. shares compounds with MITF primary. LysRS AlphaScreen counterscreen, signal interference. inhibition, % at 2.6 µM. hit rate 7.6% among 4,700. AID 1259376, 2018;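 active = inhibition above a cutoff derived from the DMSO control wells, cut at about 30% in these data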
* marks the source's active call; other numbers are inactive results; i = inactive; . = not tested or not shown; ! = not active in a repeat. An excerpt weighted towards active compounds, which were near 3.4% of everything screened.

SMILES	FBW7 activator	TEAD-YAP block	GPR151 activ	MITF primary	MITF inh conf	AS interf ctr	others
CCc1c(C)sc2ncn(C3CCN(C(=O)CCn4nc(C)cc4C)CC3)c(=O)c12	-0.1	0.6	1.1	4.8	.	.
Cn1c(CNC(=O)Cc2ccccc2F)nnc1SCc1ccccc1	-0.2	-1.4	0.3	-10.5	.	.
O=C(O)CCCNC(=O)Cc1c[nH]c2ccccc12	0.2	-5.3	0.7	-6.7	.	.
CN(C)c1cccc(Nc2nc(C(=O)NC3CCN(Cc4ccccc4)CC3)cs2)c1	-0.2	-10.9	-0.7	57.6*	24.8	16.1
CC(C)NC(=O)c1cc(-c2ccc(Br)cc2)on1	0.6	-57.5	-1.2	12.7	.	.
CC(NS(=O)(=O)c1cc(Cl)ccc1Cl)C(=O)NC1CCCCC1 (centres undefined)	0.5	2.4	-0.6	57.5*	-4.1	1.0
O=C(CCCn1cccc1)Nc1ccccc1Cl	-0.3	-21.4	3.8	2.6	.	.
CCOC(=O)C1=C(C)NC2=C(C(=O)C(C(=O)OC)C(C)C2)C1c1cccc(O)c1 (centres undefined)	0.1	12.3	-0.3	-4.5	.	.
Fc1ccc(-c2cc(N3CCN(c4ccccn4)CC3)nc(-c3cccnc3)n2)cc1	0.0	6.1	0.6	73.2*	15.1	15.5
CC(NC(=O)C1CCN(Cc2ccccc2)CC1)c1ccccc1 (centres undefined)	0.2	3.9	0.4	52.8*	10.4	6.9
C=CCNC(=S)NC(=O)c1cccc2ccccc12	0.1	6.0	1.6	2.0	.	.
CC(=O)CN1C(=O)C(=O)c2cc(Br)ccc21	-0.1	9.9	0.5	23.8	.	.
COc1ccc(C/C(N)=N/OC(=O)Cc2ccccc2)cc1	0.4	-6.6	-0.9	0.4	.	.
O=C(CN1CCN(C(=O)NCc2ccc(Cl)cc2)CC1)c1cccs1	1.1	3.5	-2.4	58.9*	7.9	18.9
Cc1ccc(OCCOCCN2CCN(C)CC2)c(C)c1	0.0	-0.6	1.6	65.3*	11.6	19.6
CCCC(C)C(=O)Nc1ccccc1C (centres undefined)	0.5	2.3	-0.4	51.0*	0.7	9.4
CCCS(=O)(=O)N1CCN(Cc2ccc(OC)c(OC)c2OC)CC1	0.0	-1.0	-0.2	52.0*	7.0	7.3
CCNc1nc(OC)nc(Oc2ccc(=O)n(-c3ccccc3)n2)n1	-0.1	3.3	-0.4	0.2	.	.
COc1cccc(CN2CCN(Cc3cccnc3)CC2)c1	0.1	-3.8	-1.1	79.4*	-11.4	-0.2
Cc1cc2oc3c(c(=O)c2cc1C)C(c1cccnc1)N(CCCN(C)C)C3=O (centres undefined)	0.2	-3.7	-0.8	82.9*	-7.0	-4.0
CC1(C)CC(=O)C=C(NCCN2CCN(C(=O)Nc3ccc(Cl)c(Cl)c3)CC2)C1	0.0	0.3	1.8	73.5*	8.7	10.1
COc1ccccc1N1CCN(C(=O)c2ccc3c(c2)C(=O)N(c2ccccn2)C3=O)CC1	0.3	1.3	-1.0	67.7*	-6.7	-4.4
N#Cc1nc(N2CCCCC2)nc(N2CCCCC2)n1	-0.2	0.7	-1.1	-2.3	.	.
CCn1c2ccccc2c2nnc(N3CCC(C(N)=O)CC3)nc21	0.2	-0.9	-0.8	2.8	.	.
COc1cc(CN2CCN(Cc3cccc(Cl)c3)CC2)cc(OC)c1	-0.1	-1.3	1.4	73.5*	6.7	3.8
SMILES	FBW7 activator	TEAD-YAP block	GPR151 activ	MITF primary	MITF inh conf	AS interf ctr	others
Cc1cc(/C=C2/C(=O)NC(=O)N(Cc3ccco3)C2=O)c(C)n1-c1ccc(F)cc1	0.2	3.6	-0.3	21.3	.	.
COCCNC(=O)CCC1CCN(C(=O)CCOc2ccccc2)CC1	-0.1	-4.4	-1.5	-12.8	.	.
COc1cccc2cc(C(=O)Nc3ccc(C)cc3)c(=N)oc12	0.3	-46.0	-0.8	11.3	.	.
Cc1ccccc1NCc1ccc(O)c2ncccc12	-1.5	17.3	1.5	68.2*	62.0*	97.4*
CC(C)(C)c1ccc2c(c1)N(CC(=O)NCCCN1CCc3ccccc3C1)C(=O)CO2	-0.1	20.7	-3.0	6.8	.	.
CC1CCCC(C)N1C(=O)c1cc2n(n1)C(C(F)(F)F)CC(c1ccc(Cl)c(Cl)c1)N2 (centres undefined)	0.4	-2.6	-1.0	58.6*	-10.0	-7.4
CCCCC[C@H](O)/C=C/[C@H]1C=CC(=O)[C@@H]1C/C=C\CCCC(=O)O	.	.	1.1	-2.9	.	.
COc1ccc(/C=N/NC(=O)c2cc(-c3cccn3C)n[nH]2)cc1OC	2.1*	6.3	-0.7	77.9*	-5.6	16.6
FC(F)(F)c1ccc(Cn2cnc3c(NCc4nc5ccccc5[nH]4)nc(Nc4ccc(C(F)(F)F)cc4)nc32)cc1	0.2	-0.1	2.0	9.3	.	.
COc1ccc(Nc2nc(-c3cc4ccccc4oc3=O)cs2)cc1	0.4	-21.6	-1.0	-5.9	.	.
CC(C)CCOC(=O)c1ccc(NC(=O)C(C)N2C(=O)c3ccccc3C2=O)cc1 (centres undefined)	0.1	-8.1	0.5	14.4	.	.
Cc1cccc(N2C(=O)CC(Sc3ncccc3C(=O)O)C2=O)c1Cl (centres undefined)	-0.1	5.3	-0.6	0.9	.	.
C=CCn1c(SCC2OCCO2)nc2cc(C(=O)NCc3ccco3)ccc2c1=O	-0.1	20.5	-0.1	67.0*	-4.4	1.2
O=C(c1ccncc1)N1CCN(Cc2ccc3ccccc3c2)CC1	0.0	4.9	0.6	79.3*	-16.5	-4.7
Cc1cccc(C)c1N1CCN(C(=O)c2cc3cc(Br)ccc3oc2=O)CC1	-0.1	6.4	1.8	88.5*	-14.7	-0.6
c1ccc(C2CCC(N3CCN(Cc4ccccn4)CC3)CC2)cc1 (centres undefined)	0.0	-1.1	-1.8	67.9*	9.0	11.6
COc1cc(C(=O)N2CCN(Cc3ccccc3[N+](=O)[O-])CC2)cc(OC)c1OC	0.2	1.7	2.1	67.1*	-16.6	-4.3
Cc1nc(NCc2ccccn2)c2cc(C)sc2n1	-0.1	11.7	2.9	9.7	.	.
Cc1ccc(OCCOCCN2CCN(C)CC2)c(C(C)(C)C)c1	0.2	7.9	0.3	56.3*	6.2	16.7
Cc1cc2cc(CNC(=O)NC3CC(=O)N(c4ccc(C)c(C)c4)C3)ccc2[nH]1 (centres undefined)	0.0	8.4	-0.6	-10.5	.	.
Cc1cccc(CN2CCN(CCCc3ccccc3)CC2)c1	0.0	2.6	-1.8	68.9*	-3.0	2.0
COc1ccc(C(=O)N2CCN(Cc3ccc4ccccc4c3)CC2)cc1OC	0.0	38.3*	0.5	69.9*	12.4	21.7
